Shown are actives, neighbours in structure and some others; about 3.2% of the full set was active somewhere.
A3G deaminase: inhibitors of human APOBEC3G DNA deaminase. recombinant A3G, ssDNA deamination FAM/TAMRA fluorescence. inhibition, % at 20 µM. actives 0.28% (n = 330,000). AID 493012;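 active means inhibition of at least 40% at 20 µM, with no more than 30% in the related APOBEC3A deaminase screen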;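 further: plate controls were DMSO wells with A3G for no effect and wells lacking A3G enzyme for full effect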
AHR activator: human AHR activation; activation, % at 5 µM; AHR-responsive luciferase reporter cells, luminescence; actives 2.5% (n = 320,000); in the data active means activation above about 47%;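 further: 0% = vehicle wells and 100% = reference agonist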
APOBEC3A inh: blocks human APOBEC3A ssDNA deamination; recombinant A3A, FAM/TAMRA ssDNA deamination fluorescence; actives 0.41% (n = 330,000); P31941; inhibition, % at 20 µM; AID 493011;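 active means at least 40% inhibition at 20 µM here, with at most 30% in a related deaminase screen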;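 further: plate controls were A3A with DMSO for no effect and wells lacking A3A enzyme for full effect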
Target sequence (P31941 whole entry, looked up): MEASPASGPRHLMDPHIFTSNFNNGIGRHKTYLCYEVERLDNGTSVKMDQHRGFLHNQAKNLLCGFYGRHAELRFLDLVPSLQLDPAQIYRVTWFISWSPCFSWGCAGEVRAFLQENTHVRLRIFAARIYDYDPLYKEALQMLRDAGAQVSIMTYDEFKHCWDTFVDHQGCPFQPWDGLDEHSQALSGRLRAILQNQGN
NTR1 agonist: NTR1 (human) agonism. actives 0.17% (n = 330,000). P30989. AID 493036. activation, % at 20 µM. NTR1-U2OS beta-arrestin-GFP spot imaging, agonist mode;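 active means activation at or above 40% of the spot to cytoplasm intensity ratio, with at least 20 cells analyzed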;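 further: 0% = DMSO without peptide and 100% = 100 nM NTR1 peptide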
A3G conf: confirmation of human APOBEC3G DNA deaminase inhibitors; AID 493152; actives 72% (n = 890); shares compounds with A3G deaminase; inhibition, % at 20 µM; recombinant A3G ssDNA deaminase, UDG/FAM-TAMRA fluorescence;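 active means inhibition reaching a set limit in any replicate at 20 µM, the limit being 80% of the first screen's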
UDG ctr A3G: counter-screen for APOBEC3G inhibitors: E. coli UDG | 710 tested, under 10 active | inhibition, % at 20 µM | AID 504715 | shares compounds with A3G deaminase | UDG counterscreen, FAM/TAMRA oligo fluorescence;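 active means compounds giving 40% or more inhibition at 20 µM in any one of the three replicates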;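 further: plate controls were DMSO wells with UDG and oligo for no effect and DMSO wells lacking both for full effect; inhibitors lower the FAM signal released by uracil excision and alkaline cleavage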
Target sequence (P12295 whole entry, looked up): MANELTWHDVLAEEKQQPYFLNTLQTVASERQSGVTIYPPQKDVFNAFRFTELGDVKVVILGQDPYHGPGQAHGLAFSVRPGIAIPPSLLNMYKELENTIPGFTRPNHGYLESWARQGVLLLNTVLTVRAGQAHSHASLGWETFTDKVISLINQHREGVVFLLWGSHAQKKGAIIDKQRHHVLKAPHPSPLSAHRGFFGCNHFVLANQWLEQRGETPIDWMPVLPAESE
Starred values were filed as active, the others as inactive; nt = not tested or not shown.

SMILES	A3G deaminase	AHR activator	APOBEC3A inh	NTR1 agonist	A3G conf	UDG ctr A3G
Cc1cc(C)n(-c2nc(Nc3ccccc3)nc(-n3nc(C)cc3C)n2)n1	-22	6	13	0	nt	nt
Cc1nn(-c2ccc(C(=O)O)cc2)c(=O)c2ccccc12	-3	1	1	1	nt	nt
Cc1ccc(N2CC(C(=O)N3CCC(C(=O)Nc4nnc(C(C)(C)C)s4)CC3)CC2=O)cc1 (configuration not stated)	-8	-1	-2	-1	nt	nt
COc1ccc(NC(=O)/C(C#N)=C/c2ccc(-c3ccccc3C(=O)O)o2)cc1	-11	46	-5	1	nt	nt
O=C(CNC(c1ccccc1)c1ccccc1)Nc1ccccc1Br	50*	0	-4	6	-6	0
COc1ccc(C(C)=O)cc1COC(=O)C1CCN(C(=O)c2ccc(Cl)cc2)CC1	-1	1	0	0	nt	nt
COc1ccc(-n2c(=S)[nH]c3c(sc(=S)n3-c3ccccc3)c2=O)c(OC)c1	44*	0	3	2	36*	-3
Fc1ccc(-c2nc3nc4ccccc4nc3n2Cc2ccco2)cc1	2	38	-15	-1	nt	nt
COc1ccc(N=c2ssnc2Cl)cc1	70*	18	5	0	79*	3
O=C(CN1CCN(c2ccc(O)cc2)CC1)Nc1ccc(SC(F)F)cc1	43*	3	3	2	6	nt
O=C(NCc1cccnc1)C(=O)NCC(c1ccco1)N1CCN(c2ccc(F)cc2)CC1 (configuration not stated)	42*	-4	-2	0	-10	-2
Nc1nc(-c2cc3c(cc2Cl)OCCO3)cs1	52*	-1	-1	0	-9	-3
COC(=O)CSc1nnc(SCc2ccccc2)s1	-5	-1	7	0	nt	nt
Nc1nc(NCCCN2CCOCC2)nc(Nc2ccccc2F)c1[N+](=O)[O-]	0	2	1	-1	nt	nt
COc1ccc(-n2c(SCC(=O)C(C)(C)C)nc3c(sc(=S)n3-c3ccccc3)c2=O)c(OC)c1	40*	2	1	0	50*	-2
Cc1ccccc1CN1CCN(C(=O)CC(C)C)CC1	-3	0	-4	0	nt	nt
CCOC(=O)C1CCN(C(=O)Nc2cc(Cl)cc(Cl)c2)CC1	-1	1	0	1	nt	nt
COC(=O)[C@H](CC(C)C)NC(=O)c1cc2c(cn1)[nH]c1ccccc12	58*	16	1	3	63*	nt
Cc1ccc(-n2c(-c3ccco3)n[nH]c2=S)cc1	45*	-1	-3	2	72*	1
CCN(Cc1ccncc1)C(=O)c1ccccc1NS(=O)(=O)c1ccc(Br)cc1	-5	4	-5	1	nt	nt
COc1cccc(OCC(O)CN2CCC(CN3C(=O)c4cccc5cccc(c45)C3=O)CC2)c1 (configuration not stated)	4	1	1	3	nt	nt
COC(=O)c1ccc(COc2ccccc2/C=C/C(=O)c2ccc(OCC(=O)O)cc2)cc1	8	2	1	2	nt	nt
O=C(c1cccs1)N(c1ccc(Br)cc1)C1C=CS(=O)(=O)C1 (configuration not stated)	-9	5	-2	-1	nt	nt
CCOC(=O)c1ccc(N=c2ssnc2Cl)cc1	66*	nt	5	-1	79*	0
CCOC(=O)N1CCN(c2ccnc3cc(Cl)ccc23)CC1	58*	-8	-1	1	-59	-3
SMILES	A3G deaminase	AHR activator	APOBEC3A inh	NTR1 agonist	A3G conf	UDG ctr A3G
CS(=O)(=O)c1ccc(N)c(SSc2cc(S(C)(=O)=O)ccc2N)c1	87*	-2	4	4	95*	nt
CCN(CC)CC#CCC(OC)(c1ccccc1)c1ccccc1	-4	4	-3	1	nt	nt
CCOC(=O)c1c(NC(=O)C2CCCO2)sc(C(=O)OC(C)(C)C)c1C (configuration not stated)	47*	7	4	4	33*	3
Cc1ccc(C)c(Cn2cnc3c(cnn3C(C)(C)C)c2=O)c1	58*	2	1	1	0	nt
N#C/C(=C\c1ccc(OC(=O)c2ccc(Br)s2)cc1)c1nc2ccccc2[nH]1	nt	9	nt	nt	nt	nt
Cc1ccc(C(=O)CSc2ccc(-c3ccccc3)nn2)cc1	74*	4	-3	-2	16	-1
CCC(c1nnnn1C1CCCC1)N1CCC(C(N)=O)CC1 (configuration not stated)	-5	0	1	0	nt	nt
COc1ccc(OCc2n[nH]c(=S)n2Cc2ccco2)cc1	43*	4	-3	0	72*	10
Cc1nc(CN2CCCCC2)cc(=O)[nH]1	-4	6	0	0	nt	nt
Cc1ccc(CNC(=O)c2ccc3c(=O)c(O)c(-c4ccc(C)cc4)[nH]c3c2)cc1	-4	8	2	-3	nt	nt
CCc1ccc(CN2CCC(C(=O)Nc3ccc(Oc4ccccc4)nc3)CC2)o1	41*	3	1	2	0	nt
CCOc1ccc(N)c(SSc2cc(OCC)ccc2N)c1	72*	27	-3	10	96*	8
Nn1c(COc2ccc(Cl)cc2)n[nH]c1=S	53*	1	1	0	58*	3
CCC1C(=O)NCCN1C(=O)c1ccc(OC)c(OC2CCN(C(C)=O)CC2)c1 (configuration not stated)	-7	1	-1	0	nt	nt
COc1ccnc(N2CCN(c3cccc(C(F)(F)F)c3)CC2)c1C#N	47*	-3	1	4	1	nt
COC(=O)/C=C1\SC(N2CCOCC2)=C(c2ccc(OC)cc2)C1=O	55*	-1	4	3	20*	-3
N#Cc1ccc(N=c2ssnc2Cl)cc1	73*	5	-2	0	91*	-3
CC(=O)Nc1ccc(S(=O)(=O)NNC(=O)c2cccc(Cl)c2)cc1	76*	1	2	0	-3	nt
Cn1c(Cn2c(=O)sc3ccccc32)nnc1SCC(=O)NCc1ccc2c(c1)OCO2	-5	0	-1	-2	nt	nt
Cc1ccc(-n2c(CCc3nc4ccccc4[nH]3)n[nH]c2=S)cc1	52*	1	4	-1	27	nt
CCn1c(-c2cccc(Br)c2)n[nH]c1=S	47*	0	1	-1	63*	3
COc1cc(C(=O)Nc2nnc(C3CC3)s2)ccc1OCc1c(C)noc1C	-8	4	6	0	nt	nt
Fc1cccc(-c2n[nH]c(=S)n2-c2ccccc2)c1	41*	1	-4	0	86*	-2
Cc1cc(NS(=O)(=O)c2ccc(NC(=O)C(C)Oc3cc(C)c(Cl)c(C)c3)cc2)no1 (configuration not stated)	-5	0	2	0	nt	nt
Cc1c(Cc2ccc3c(c2)OCO3)sc(NC(=O)C2CC2)c1C(N)=O	48*	0	0	1	31	nt
CC1=NN(C(N)=S)C(=O)C1N=Nc1ccc(Br)cc1 (configuration not stated)	-1	nt	-8	0	nt	nt
